Test results published in PubChem BioAssay.
Measured potencies and affinities stand elsewhere. Inconclusive results are not listed. The source made the active and inactive calls. Unless noted, no rule for the calls is given here.

Tests used:
[1] = RMG-1 ovarian cancer cell viability loss – cherry-pick, dose response (AID 687029;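 active = signal drop whose fitted half-maximal concentration is at most twice the top valid dose, in every test run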;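 also: cells exposed to compound for 96 hours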); details: RMG-1 viability, CellTiterGlo ATP luminescence, 96 h; series mostly up to 35 µM
[2] = IOSE-T80 viability loss, PAX8-independent line – cell-based, cherry-pick, selectivity assay for PAX8 inhibitor project, dose response (AID 687032;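 active = fitted half-maximal concentration for viability loss no higher than twice the top valid dose, in every repeat run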;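 also: cells exposed to compound for 96 h before reading; 0% = neutral control wells and -100% = 2 µM mitoxantrone kill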); details: CellTiterGlo ATP luminescence, 96 h; series mostly up to 35 µM
[3] = CMV-driven luciferase expression suppression in HEK293 – cell-based, luminescence, dry powder, counter-screen for Pax8 inhibitor project, dose response (AID 743020;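 active = signal-lowering compounds whose fitted half-maximal concentration is at or below twice the top tested dose in every run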;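 also: HEK293 cells stably expressing the CMV luciferase reporter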); details: HEK293 CMV-luciferase reporter, SteadyGlo luminescence, 24 h; series mostly up to 35 µM
[4] = general cell-killing toxicity readout – plate reader, dry powder samples, cytotoxicity control for PAX8 inhibitor project, dose response (AID 743021); details: cell line, non-specific cytotoxicity counter-screen; series mostly up to 35 µM
[5] = IGROV1 cell killing – plate reader, dry powder samples, PAX8 inhibitor project, dose response (AID 743043); details: IGROV1 ovarian cancer cell cytotoxicity; series mostly up to 35 µM;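 also: more negative means fewer viable cells or more cytotoxicity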
[6] = OVCAR-3 cell viability loss – plate reader, dry powder samples, PAX8 inhibitor project, dose response (AID 743044); details: NIH:OVCAR-3 ovarian cancer cell viability; max activity: at 35 µM, active compounds read low unless noted; series mostly up to 50 µM
[7] = toxicity toward immortalized ovarian surface epithelium – cell-based, plate reader, dry powder samples, cytotoxicity control for PAX8 inhibitor project, dose response (AID 743045); details: IOSE-T80 ovarian epithelial cells; series mostly up to 35 µM;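 also: 0% = neutral control median and -100% = positive control median; more negative values mean more cell killing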
[8] = A2780 cell killing – plate reader, dry powder samples, cytotoxicity control, dose response (AID 743046); details: A2780 ovarian cancer cytotoxicity; series mostly up to 35 µM;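 also: 0% = neutral control wells and -100% = cytotoxic reference compound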
[9] = OVCAR8 cell viability loss – plate reader, dry powder samples, PAX8 project, dose response (AID 743197); details: series mostly up to 35 µM

O=C(c1ccc(F)cc1)N1C[C@@H]2N[C@H](C1)C2c1ccc(-c2ccc(F)cc2)cc1 (some centres not stated)
inactive: outcome [1] | outcome [2] | outcome [3] | outcome [4] | outcome [5] | max activity [6] -17.2% [at 4.2 µM, active compounds read low] | outcome [7] | outcome [8] | outcome [9]

C[C@@H]1CCCCO[C@H](CN(C)C(=O)Nc2ccc(C(F)(F)F)cc2)[C@@H](C)CN([C@@H](C)CO)C(=O)c2cc(NC(=O)Nc3ccccc3)ccc2O1
inactive: outcome [1] | outcome [2] | outcome [3] | outcome [4] | outcome [5] | max activity [6] -5.92% [at 16 µM, active compounds read low] | outcome [7] | outcome [8] | outcome [9]

Cc1ccc(S(=O)(=O)N(C)C[C@@H]2OCCCC[C@@H](C)Oc3ccc(NS(=O)(=O)c4ccc(Cl)cc4)cc3C(=O)N([C@H](C)CO)C[C@H]2C)cc1
inactive: outcome [1] | outcome [2] | outcome [3] | outcome [4] | outcome [5] | max activity [6] -13.3% [at 4.2 µM, active compounds read low] | outcome [7] | outcome [8]

Cc1ccc(S(=O)(=O)N(C)C[C@H]2Oc3ccc(NC(=O)Nc4ccc(C(F)(F)F)cc4)cc3CC(=O)N([C@H](C)CO)C[C@@H]2C)cc1
inactive: outcome [1] | outcome [2] | outcome [3] | outcome [4] | outcome [5] | max activity [6] 49.2% [at 16 µM, active compounds read low] | outcome [7] | outcome [8] | outcome [9]

C[C@@H]1CN([C@@H](C)CO)C(=O)c2cc(NS(=O)(=O)c3ccc(Cl)cc3)ccc2O[C@@H](C)CCCCO[C@H]1CN(C)Cc1ccc(C(F)(F)F)cc1
inactive: outcome [1] | outcome [2] | outcome [3] | outcome [4] | outcome [5] | max activity [6] 22.1% [at 16 µM, active compounds read low] | outcome [7] | outcome [8] | outcome [9]

C[C@@H]1CN([C@@H](C)CO)C(=O)Cc2cc(NC(=O)Nc3ccc(F)cc3)ccc2O[C@H]1CN(C)CC1CCCCC1
inactive: outcome [1] | outcome [2] | outcome [3] | outcome [4] | outcome [5] | max activity [6] 14.9% [at 2.1 µM, active compounds read low] | outcome [7] | outcome [8] | outcome [9]

Cc1ccc(S(=O)(=O)N(C)C[C@@H]2OCCCC[C@H](C)Oc3ccc(NS(=O)(=O)c4cccs4)cc3C(=O)N([C@H](C)CO)C[C@H]2C)cc1
inactive: outcome [1] | outcome [2] | outcome [3] | outcome [4] | outcome [5] | max activity [6] 5.96% | outcome [7] | outcome [8]

COc1ccccc1-c1ccc2c(c1)O[C@H](CN(C)Cc1ccc3c(c1)OCO3)[C@H](C)CN([C@@H](C)CO)S2(=O)=O
inactive: outcome [1] | outcome [2] | outcome [3] | outcome [4] | outcome [5] | max activity [6] 20.4% [at 4.2 µM, active compounds read low] | outcome [7] | outcome [8] | outcome [9]

O=C(Nc1cccc(F)c1)N[C@@H]1CC[C@@H](CCNS(=O)(=O)c2cccc(Cl)c2)O[C@@H]1CO
inactive: outcome [1] | outcome [2] | outcome [3] | outcome [4] | outcome [5] | max activity [6] -20.4% [at 0.5 µM, active compounds read low] | outcome [7] | outcome [8] | outcome [9]

C[C@H]1CN([C@@H](C)CO)C(=O)CCCn2nncc2CO[C@@H]1CN(C)C(=O)Nc1ccc(-c2cccs2)cc1
inactive: outcome [1] | outcome [2] | outcome [3] | outcome [4] | outcome [5] | max activity [6] -29.9% | outcome [7] | outcome [8] | outcome [9]

COc1ccc(S(=O)(=O)N2CCCCN3[C@H](C2)[C@@H](c2ccc(C#CC(C)C)cc2)[C@@H]3CO)cc1
inactive: outcome [1] | outcome [2] | outcome [3] | outcome [4] | outcome [5] | max activity [6] 10.6% [at 8 µM, active compounds read low] | outcome [7] | outcome [8] | outcome [9]

C[C@@H]1CN([C@@H](C)CO)C(=O)c2cc(NC(=O)c3ccccc3)ccc2O[C@@H](C)CCCCO[C@H]1CN(C)Cc1ccc(C(F)(F)F)cc1
inactive: outcome [1] | outcome [2] | outcome [3] | outcome [4] | outcome [5] | max activity [6] -28.2% [at 0.26 µM, active compounds read low] | outcome [7] | outcome [8] | outcome [9]

O=C(C[C@@H]1C[C@H]2c3cc(NC(=O)C4CCOCC4)ccc3O[C@H]2[C@H](CO)O1)NCc1ccc(Oc2ccccc2)cc1
inactive: outcome [1] | outcome [2] | outcome [3] | outcome [4] | outcome [5] | max activity [6] -20% [at 8 µM, active compounds read low] | outcome [7] | outcome [8] | outcome [9]

C[C@H](CO)N1C[C@H](C)[C@@H](CN(C)C(=O)NC2CCCCC2)Oc2cc(C#Cc3ccc(F)cc3)ccc2S1(=O)=O
inactive: outcome [1] | outcome [2] | outcome [3] | outcome [4] | outcome [5] | max activity [6] 10.3% [at 2.1 µM, active compounds read low] | outcome [7] | outcome [8] | outcome [9]

CCCC(=O)Nc1ccc2c(c1)C(=O)N(C)C[C@@H](OC)[C@H](C)CN(Cc1ccc(-c3ccccn3)cc1)[C@H](C)CO2
inactive: outcome [1] | outcome [2] | outcome [3] | outcome [4] | outcome [5] | max activity [6] 8.7% [at 0.5 µM, active compounds read low] | outcome [7] | outcome [8] | outcome [9]

C[C@@H]1CN([C@@H](C)CO)C(=O)Cc2cc(NC(=O)Nc3ccc(C(F)(F)F)cc3)ccc2O[C@H]1CN(C)Cc1ccc(Cl)c(Cl)c1
inactive: outcome [1] | outcome [2] | outcome [3] | outcome [4] | outcome [5] | max activity [6] 9.21% [at 0.26 µM, active compounds read low] | outcome [7] | outcome [8] | outcome [9]

COc1ccc(S(=O)(=O)N(C)C[C@H]2Oc3ccc(NC(=O)Nc4ccc(C(F)(F)F)cc4)cc3CC(=O)N([C@H](C)CO)C[C@@H]2C)cc1
inactive: outcome [1] | outcome [2] | outcome [3] | outcome [4] | outcome [5] | max activity [6] 26.7% [at 16 µM, active compounds read low] | outcome [7] | outcome [8] | outcome [9]

Cc1ccc(S(=O)(=O)N(C)C[C@H]2Oc3c(NC(=O)Nc4ccc(F)cc4)cccc3C(=O)N([C@@H](C)CO)C[C@H]2C)cc1
inactive: outcome [1] | outcome [2] | outcome [3] | outcome [4] | outcome [5] | max activity [6] -10.2% | outcome [7] | outcome [8] | outcome [9]

O=C(C[C@@H]1C[C@H]2c3cc(NC(=O)Nc4ccc(C(F)(F)F)cc4)ccc3O[C@H]2[C@H](CO)O1)NCCc1ccccc1
inactive: outcome [1] | outcome [2] | outcome [3] | outcome [4] | outcome [5] | max activity [6] 13% | outcome [7] | outcome [8] | outcome [9]

COc1ccc(S(=O)(=O)Nc2ccc3c(c2)C(=O)N([C@@H](C)CO)C[C@H](C)[C@H](CN(C)Cc2ccc(C(F)(F)F)cc2)OCCCC[C@@H](C)O3)cc1
inactive: outcome [1] | outcome [2] | outcome [3] | outcome [4] | outcome [5] | max activity [6] 26.1% | outcome [7] | outcome [8] | outcome [9]

C[C@@H]1CCCCO[C@@H](CN(C)Cc2ccc(C(F)(F)F)cc2)[C@H](C)CN([C@@H](C)CO)C(=O)c2cc(NS(=O)(=O)c3ccccc3)ccc2O1
inactive: outcome [1] | outcome [2] | outcome [3] | outcome [4] | outcome [5] | max activity [6] 11.3% [at 2.1 µM, active compounds read low] | outcome [7] | outcome [8] | outcome [9]

C[C@@H]1CN([C@@H](C)CO)C(=O)c2cc(NC(=O)Nc3ccc(C(F)(F)F)cc3)ccc2O[C@@H](C)CCCCO[C@H]1CN(C)Cc1ccc(Cl)c(Cl)c1
inactive: outcome [1] | outcome [2] | outcome [3] | outcome [4] | outcome [5] | max activity [6] -12.8% [at 0.26 µM, active compounds read low] | outcome [7] | outcome [8] | outcome [9]

CC(C)CC#Cc1ccc2c(c1)O[C@@H](CN(C)Cc1ccncc1)[C@H](C)CN([C@@H](C)CO)S2(=O)=O
inactive: outcome [1] | outcome [2] | outcome [3] | outcome [4] | outcome [5] | max activity [6] 11.2% [at 4.2 µM, active compounds read low] | outcome [7] | outcome [8] | outcome [9]

C[C@@H]1CCCCO[C@@H](CN(C)C(=O)Nc2ccccc2)[C@H](C)CN([C@H](C)CO)C(=O)c2cc(NC(=O)Nc3ccc(C(F)(F)F)cc3)ccc2O1
inactive: outcome [1] | outcome [2] | activity change, negative = inhibition [3] 5.92% [at 8 µM] | outcome [4] | outcome [5] | max activity [6] 33.8% [at 16 µM, active compounds read low] | outcome [7] | outcome [8] | outcome [9]

Cc1cccc(-c2ccc([C@H]3[C@H](CO)N4CCCCN(S(=O)(=O)c5ccccc5C)C[C@@H]34)cc2)c1
inactive: outcome [1] | outcome [2] | outcome [3] | outcome [4] | outcome [5] | max activity [6] -11.5% | outcome [7] | outcome [8] | outcome [9]

C[C@@H]1CN([C@@H](C)CO)C(=O)Cc2cc(NS(=O)(=O)c3ccc(F)cc3)ccc2O[C@H]1CN(C)Cc1ccc(Oc2ccccc2)cc1
inactive: outcome [1] | outcome [2] | outcome [3] | outcome [4] | outcome [5] | max activity [6] -22.3% [at 4.2 µM, active compounds read low] | outcome [7] | outcome [8] | outcome [9]
